An excerpt weighted towards active compounds, which were near 3.6% of everything screened.
Tau filament bind = tau filament binding; actives 2% (n = 71,000); P10636; Potency, µM (series often up to 57.1 µM), inactives show at the highest dose activity change, negative = inhibition; recombinant tau filaments, thioflavin S fluorescence, 15 h; filaments grown with octadecylsulfate alongside compound;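 also: % is scaled to controls: 0 for no effect and ±100 for the full control effect; actives lower thioflavin S fluorescence by blocking filaments or displacing dye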
Target sequence (P10636 whole entry, looked up): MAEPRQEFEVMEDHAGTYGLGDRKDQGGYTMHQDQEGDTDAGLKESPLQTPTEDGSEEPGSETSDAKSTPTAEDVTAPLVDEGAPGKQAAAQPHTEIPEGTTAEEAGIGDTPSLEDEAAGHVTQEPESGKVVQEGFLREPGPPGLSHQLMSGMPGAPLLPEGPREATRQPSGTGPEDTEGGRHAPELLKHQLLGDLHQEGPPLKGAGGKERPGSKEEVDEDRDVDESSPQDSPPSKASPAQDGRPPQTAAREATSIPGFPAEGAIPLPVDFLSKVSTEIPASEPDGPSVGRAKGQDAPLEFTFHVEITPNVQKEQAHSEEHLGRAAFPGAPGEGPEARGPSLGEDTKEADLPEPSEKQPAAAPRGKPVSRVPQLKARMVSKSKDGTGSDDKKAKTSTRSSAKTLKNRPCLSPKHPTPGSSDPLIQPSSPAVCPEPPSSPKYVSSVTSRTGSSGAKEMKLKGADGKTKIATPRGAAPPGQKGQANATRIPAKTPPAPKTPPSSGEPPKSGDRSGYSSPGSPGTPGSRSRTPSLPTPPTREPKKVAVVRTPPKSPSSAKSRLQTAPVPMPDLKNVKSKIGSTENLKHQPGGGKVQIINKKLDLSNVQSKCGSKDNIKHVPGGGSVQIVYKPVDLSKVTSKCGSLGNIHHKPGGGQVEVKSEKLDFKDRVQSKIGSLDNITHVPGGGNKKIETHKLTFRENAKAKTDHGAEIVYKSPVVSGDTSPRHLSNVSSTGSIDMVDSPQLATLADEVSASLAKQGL
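ThS-based fibril read: tau 1 uM final, inducer ODS 30 uM final, 37 C for 15 h, ex 450/em 510 nm.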
Hsp90 Hop PPI = changes Hsp90-Hop TPR2A binding signal, up or down; AlphaScreen TPR2A-His6 binding biotin-Hsp90 C-terminal peptide; Potency, µM (top dose mostly 57 µM), for the others: at the top dose activity change, negative = inhibition; actives 0.44% (n = 71,000); active = well fitted curve in either direction with a large enough effect; inconclusive = small, poorly fitted or top-dose-only effect, or another doubt; also: % is scaled to controls: 0 for no effect and ±100 for the full control effect
IkB sig inh = inhibitors of IkB signaling in ABC-DLBCL cells; ABC-DLBCL IkBa-CBG/CBR dual luciferase ratio, 4 h; response scale: scaled: untreated 0%, proteasome inhibitor 100%; Potency, µM (series often up to 57.1 µM), without a hit: at the highest dose IkBa stabilization activation; actives 0.04% (n = 110,000); active = well fitted curve in the direction sought with a large enough effect in the signal ratio, not every such curve was filed as active; inconclusive = small, poorly fitted or top-dose-only effect, or a change in a side signal; the % refers to the signal ratio;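 also: the direction sought is a rising ratio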
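Curves were fitted separately to fusion (green), unfused (red) and ratio luminescence, then classed by r2, magnitude and activity. Cells: OCI-Ly3, 4 h compound plus doxycycline at 37C; 10 uM MG-132 defined full response.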
CRE-bla Fsk = CRE-bla signaling modulation under forskolin stimulation; CHO CRE-bla reporter (cAMP response element driving beta-lactamase), forskolin EC10, beta-lactamase ratio; Potency, µM (top dose mostly 38.2 µM), for inactives: top-dose activity change, negative = inhibition, actives largely listed as activators; actives 2.5% (n = 71,000); active = well fitted activation curve with a large enough effect in the signal ratio, with a control signal flat, not every such curve was filed as active; inconclusive = small, poorly fitted or top-dose-only effect, or effect the other way, or a change in a side signal; the % refers to the signal ratio; also: % of control where 0% means no effect
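Modulation of forskolin signalling: compounds in titration series added with EC10 NKH 477 to CHO cells carrying a CRE-driven beta-lactamase reporter, 3 h, 37C. CCF4 FRET ratio (460/530 nm, ex 405 nm) gives %activity and AC50.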
15-hLO inh = blocks human 15-lipoxygenase activity; purified 15hLO-1, xylenol orange hydroperoxide absorbance; Potency, µM (highest dose often 57.1 µM), for inactives: top-dose activity change, negative = inhibition, hits mostly inhibitors; actives 1.4% (n = 74,000); AID 887; P16050; also: % is scaled to controls: 0 for no effect and ±100 for the full control effect; nearly all actives have a fitted effect of over 55% in size
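Inhibition is scored from a chromogenic endpoint. After 15 min enzyme-compound contact, arachidonic acid (50 uM final) reacts 6 min with 40 nM 15hLO-1 at room temperature, then Fe-XO reagent is added for 30 min and absorbance ratio recorded.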
Starred values were filed as active, the others as inactive; i = inactive; ? = inconclusive; . = no result shown; ! = repeats disagree; [ ] = remark or other dose. Unless noted, calls follow the shape of the dose curve; as a rule, active = well fitted curve in the direction sought with a large enough effect; inconclusive = small, poorly fitted or top-dose-only effect, or another doubt; inactive = no such curve, though single readings can be large; an effect the other way counts as inactive or inconclusive. Potency is read from the fitted curve at half-maximal effect.

SMILES | Tau filament bind | Hsp90 Hop PPI | IkB sig inh | CRE-bla Fsk | 15-hLO inh
COc1ccc(Nc2nc(OC)nc(N3CCN(c4ccc(OC)cc4)CC3)n2)cc1 | 70.0% | -17.5% | -0.9% | 17.7% | -0.5%
Cc1cccn2c(=O)c3cc(C#N)c(=NC(=O)c4ccncc4)n(CCCOC(C)C)c3nc12 | i | -8.3% | -0.5% | 12.6µM* | ?
O=C(COc1ccc(Br)cc1)Nc1ccc(C(=O)OC2CCCCC2)cc1 | . | . | -2.0% | . | .
Cc1ccc(CNC2=NCCCCC2)n1C | 2.4% | -3.5% | 0.3% | -1.8% | 20µM*
CC(C)Oc1ccccc1C1CC(=O)Nc2cc3c(cc21)OCCO3 (stereo unspecified) | 0.8% | -16.3% | ? | 6.31µM* | ?
O=C(COC(=O)c1cc(-c2cccs2)nc2ccccc12)NCc1ccco1 | 15.8µM* | 6.1% | ? | 9.8% | -17.6%
C(=N\C(/N=C/c1ccco1)c1ccco1)/c1ccco1 | -25.2% | -8.1% | -2.2% | 20.6% | -6.3%
CC(C)C[C@H](N)CSSC[C@@H](N)CC(C)C | 5.3% | -4.7% | 6.6% | -16.1% | -12.8%
O=C1CC(N2CCN(c3ccc(O)cc3)CC2)C(=O)N1Cc1cccs1 (stereo unspecified) | -21.1% | -4.7% | ? | -10.8% | 12.6µM*
Nn1c(CSc2nc3ccccc3o2)nnc1CSc1nc2ccccc2o1 | 1.2% | -1.7% | ? | -10.4% | -12.3%
COc1ccc(-c2nc(C#N)c(NCC3CCCO3)o2)cc1OC (stereo unspecified) | -3.5% | -8.0% | -3.1% | 12.6µM* | 0.8%
O=C(Nc1sc2c(c1C(=O)O)CCCCC2)c1ccco1 | 12.2% | 0.5% | ? | 5.6% | 0.0%
CCc1ccc(OCC(=O)Nc2ncn[nH]2)c(Br)c1 | . | . | -4.8% | . | .
O=C(Cn1ncn2c(cc3ccccc32)c1=O)NCCC1=CCCCC1 | -2.3% | -2.3% | 2.2% | -4.3% | 15.8µM*
Cc1ccc(N2CCN(C(=O)c3cccn4c(=O)c5ccc(Cl)cc5nc34)CC2C)cc1 (stereo unspecified) | . | . | 2.2% | . | .
c1ccc2c(c1)nnn1c3ccccc3nc21 | 7.94µM* | 8.6% | -6.7% | 10µM* | -1.1%
CCCCNC(=O)C1CCN(S(=O)(=O)c2cc(Br)cc3c2N(C(=O)CC)CC3)CC1 | . | . | -2.7% | . | .
CN(C)c1ccc(-c2nc(Nc3ccncc3)c3ccccc3n2)cc1 | 10µM* | -0.2% | -6.7%[11.4 µM] | 1.26µM* | -25.3%
Cc1cc(C)n2nc(SCC(=O)Nc3ccc(O)cc3)nc2n1 | . | . | 0.4% | . | .
CCOc1cc(N2CCOCC2)c(OCC)cc1NC(=O)c1cc(-c2ccco2)nc2ccccc12 | 10µM* | -17.0% | ? | ? | -23.8%
CCc1nn2cc(-c3ccccc3)nc2s1 | -3.4% | 3.9% | ? | 6.8% | 10µM*
COc1cc(C(=O)NCc2ccc3c(c2)OCO3)ccc1OCc1c(C)noc1C | 141.6% | 0.7% | 0.8% | 7.5% | 12.6µM*
Cc1ccc(Nc2nc(C)c(CCC(C)C)c(=O)[nH]2)cc1 | 15.9% | -1.3% | 2.3% | 2.7% | 7.3%
Nc1ccccc1O | 4.4% | -0.7% | ? | ? | ?
CCCC(=O)Nc1ncnc2c1ncn2[C@@H]1O[C@@H]2COP(=O)(O)O[C@H]2[C@H]1OC(=O)CCC | 39.8µM* | -3.9% | -0.1% | ? | -23.9%[25.6 µM]
Cc1nc(NCc2ccccc2)[nH]c(=O)c1CCC(C)C | 15.8µM* | -1.1% | -3.4% | -14.6% | -7.5%
COc1cc(/C=C(\C#N)C(N)=O)cc(CSc2nc3ccccc3s2)c1O | 31.7% | -5.0% | 0.0% | 25.1µM* | -14.8%[25.6 µM]
N#Cc1ccc(OCc2nnc(SCC(=O)N3CCCc4ccccc43)n2-c2ccccc2)cc1 | 13.4% | -4.4% | ? | -15.3% | 2.51µM*
CCCS(=O)(=O)c1c(S(=O)(=O)CCC)c2ccccn2c1C(=O)OC | 1.9% | -3.5% | 0.6% | 15.0% | -6.7%
